Screening results deposited in PubChem BioAssay by National Center for Advancing Translational Sciences (NCATS).
gsp antag – qHTS for Antagonists of gsp, the Etiologic Mutation Responsible for Fibrous Dysplasia/McCune-Albright Syndrome: qHTS. gsp-mutant cells, cAMP HTRF, 30 min. Potency, µM (highest dose often 76.9 µM), for inactives: at the top dose activity change, negative = inhibition, hits mostly inhibitors. actives 0.4% (n = 340,000); calls by dose curve; cell line not stated here;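 note: intracellular cAMP measured with PDE inhibitor Ro 20-1724 present during compound exposure; % is set by controls: 0 for no effect and ±100 for the full control effect; nearly all actives have a fitted effect of over 65% in size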
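G418-selected cells were plated in DMEM/10% FBS for 16-24 h at 37C, then treated with compounds plus the PDE inhibitor […] (300 uM solution added) for 30 min at 37C. Intracellular cAMP was measured by HTRF after 30 min lysis at room temperature.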
ALOX12 inh – Primary qHTS assay for inhibitors of human arachidonate 12S-lipoxygenase (ALOX12): Round 2. Polyunsaturated fatty acid lipoxygenase ALOX12 (Homo sapiens), P18054. actives 1.1% (n = 580,000). purified 12hLO, xylenol orange hydroperoxide absorbance. Potency, µM (doses to about 108 µM), for the others: top-dose activity change, negative = inhibition, actives largely listed as inhibitors; note: % is set by controls: 0 for no effect and ±100 for the full control effect
Target sequence (P18054 whole entry, looked up): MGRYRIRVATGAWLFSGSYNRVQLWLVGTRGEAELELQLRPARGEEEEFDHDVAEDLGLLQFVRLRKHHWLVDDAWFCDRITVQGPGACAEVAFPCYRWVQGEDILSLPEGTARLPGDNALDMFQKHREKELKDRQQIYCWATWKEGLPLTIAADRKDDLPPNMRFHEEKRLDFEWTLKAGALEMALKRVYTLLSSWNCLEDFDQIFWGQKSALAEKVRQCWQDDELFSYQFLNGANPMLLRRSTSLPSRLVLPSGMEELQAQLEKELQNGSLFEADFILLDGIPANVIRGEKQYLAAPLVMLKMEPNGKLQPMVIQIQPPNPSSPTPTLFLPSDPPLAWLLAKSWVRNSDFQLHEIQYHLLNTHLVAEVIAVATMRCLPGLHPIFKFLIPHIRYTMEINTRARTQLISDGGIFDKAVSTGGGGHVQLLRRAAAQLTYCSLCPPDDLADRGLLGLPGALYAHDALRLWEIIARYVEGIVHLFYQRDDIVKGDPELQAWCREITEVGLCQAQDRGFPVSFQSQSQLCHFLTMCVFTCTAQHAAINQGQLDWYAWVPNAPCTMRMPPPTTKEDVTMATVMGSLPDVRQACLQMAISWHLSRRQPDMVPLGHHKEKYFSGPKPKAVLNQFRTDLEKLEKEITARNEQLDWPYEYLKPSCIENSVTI
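Purified human 12hLO at 150 nM in 25 mM Hepes, 0.01% Triton X-100, pH 7.0, preincubated 15 min at room temperature with compound. Reaction started with 40 uM arachidonic acid, 30 min at room temperature. Hydroperoxide measured by Fe-xylenol orange, 573/405 nm absorbance ratio.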
Mito fusion yeast – qHTS Assay for Small Molecule Inhibitors of Mitochondrial Division or Activators of Mitochondrial Fusion; Potency, µM (top dose mostly 46.1 µM), for inactives: at the highest dose growth rescue (activation), hits mostly activators; S. cerevisiae fusion-defective mutant growth rescue, CellTiterGlo 48 h; actives 0.23% (n = 320,000); note: % of control where 0% means no effect; nearly all actives have a fitted effect of over 45% in size
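Read-out: ATP-based luminescence (CellTiterGlo, 10 min ambient) reporting growth of fusion-defective ts yeast after 48 hours at 37C on glycerol/ethanol YPEG medium in the presence of compound.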
gsp agonist – qHTS for Agonist of gsp, the Etiologic Mutation Responsible for Fibrous Dysplasia/McCune-Albright Syndrome: qHTS; Potency, µM (titrated, usually from 76.9 µM), for inactives: at the highest dose activation (cAMP increase), hits mostly activators; actives 0.13% (n = 340,000); gsp mutant cells, cAMP HTRF, 30 min; active = well fitted activation curve with a large enough effect; inconclusive = small, poorly fitted or top-dose-only effect, or another doubt; inactive = no such curve, though single readings can be large or run the other way; cell line not stated here;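 note: phosphodiesterase inhibitor Ro 20-1724 added with compounds to block cAMP breakdown; nearly all actives have a fitted effect of over 60% in size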
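Cells in DMEM/10% FBS with G418 were pretreated with compounds in DMSO plus […] (300 uM stock) for 30 min at 37C. cAMP was measured by HTRF (cAMP-d2 plus anti-cAMP antibody-K) after 30 min at room temperature.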
FUS suppressor – qHTS for Suppressors of FUS Proteinopathy: Primary screen using FUS-linked yeast assay. actives 0.24% (n = 390,000). Potency, µM (series often up to 76.6 µM), actives largely listed as activators. S. cerevisiae FUS-expressing, growth rescue, OD600, 24 h;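 note: plate controls were DMSO vehicle for no effect and reference control for full effect; nearly all actives have a fitted effect of over 55% in size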
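Restored growth of FUS-toxic S. cerevisiae, read as 600 nm absorbance after 24 h at 30C in galactose medium (starting OD 0.005). Controls CP55940 and DMSO.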
Active calls of the source: *; i = inactive; u = inconclusive; x = no result given; ! = a repeat was not active; [ ] = dose if it differs, or a comment. Shown are actives, neighbours in structure and some others; about 1.6% of the full set was active somewhere. Unless noted, calls come from the whole dose curve; as a rule, active = well fitted curve in the direction sought with a large enough effect; inconclusive = small, poorly fitted or top-dose-only effect, or another doubt; inactive = no such curve, though single readings can be large; an effect the other way counts as inactive or inconclusive. Potency is the fitted concentration of half-maximal effect.

SMILES	gsp antag	ALOX12 inh	Mito fusion yeast	gsp agonist	FUS suppressor
COc1ccccc1NC(=O)Nc1ccc2n(c1=O)C[C@H]1C[C@@H]2CN(C2CCOCC2)C1	x	13µM*	x	x	x
Cc1nn(CCC#N)c2c1P(=S)(N1CCCC1)OC(c1ccc(F)cc1)=N2 (stereo not drawn)	0%	22µM*	1%	-10%	i
Cc1ccc(-n2c(/C=C/c3ccccn3)nc3ccccc3c2=O)cc1	12%	5%	6%	3%	i
CC[C@H]1CN2CC[C@H]1C[C@@H]2CNC(=O)CSCC(=O)O	x	31%[176 µM]	x	x	x
O=C1NC2(CN(Cc3cccnc3)C2)Oc2ccccc21	x	69%[176 µM]	x	x	x
Clc1ccc(C(c2ccc(Cl)cc2)n2cc[n+](CC(OCc3ccc(Cl)cc3Cl)c3ccc(Cl)cc3Cl)c2)cc1 (stereo not drawn)	1%	39µM*!	-57%	x	u
COc1ccc(CCNCc2ccc(Br)cc2)cc1	x	22µM*	x	x	x
CC(C)N1C(=O)CC2(CC[N+](C)(CCOC(=O)C(O)(c3ccccc3)c3ccccc3)CC2)C1=O (stereo not drawn)	-12%[15.4 µM]	35µM*	4%	u	u
COC[C@H]1CCCN1C[C@H]1CN2CC[C@H]1C[C@@H]2CNC(=O)Nc1ccc(OC)cc1	x	10%[176 µM]	x	x	x
COC(=O)C1=C(c2ccc(-c3ccccc3)c(F)c2)C[C@@H]2CC[C@H]1N2C(=O)NCC1CC1	u	0%	20µM*	x	i
C[N+](C)(C)CC1CCCC1=O (stereo not drawn)	6%	u	x	-13%	x
COC(=O)C1=C(c2ccc(Cl)c(C(F)(F)F)c2)C[C@@H]2CC[C@H]1N2C(=O)NCCO	11%	2%	-2%	-15%	i
Cc1ccc(NC(=O)N(Cc2ccc3c(c2)OCO3)C2CCN(Cc3ccccc3)CC2)cc1Cl	x	45µM*	x	x	i
Cc1nc(-c2ccc(F)cc2)cc([C@H]2CN3CC[C@H]2C[C@@H]3CNC(=O)Nc2cccc(C#N)c2)n1	x	-5%	x	x	x
Cc1ccc(-n2c(/C=C/c3ccco3)nc3ccccc3c2=O)cc1	x	16µM*	x	x	x
COc1ccc2[nH]c(C)c(CCNCc3cn(C)c4ccccc34)c2c1	15%	5.6µM*	0%	-49%	x
C[S+](=O)([O-])N1CCC2(CC1)C(=O)NN=C2c1cccnc1	x	14%[176 µM]	x	x	x
N#C/C(=C/c1ccc(O)c(O)c1)C(N)=S	x	x	21µM*	x	x
Cc1ccc(OCCn2cccc2/C=C2/C(=O)NC(=O)N(Cc3ccco3)C2=O)cc1	-13%	35µM*	-1%	u	i
COC(=O)C1=C(c2ccc(Cl)c(C(F)(F)F)c2)C[C@@H]2CC[C@H]1N2C(=O)NCCOc1ccccc1	-15%	x	u	-9%	22µM*
CCCNC(=O)OC[C@H]1C[C@@H]2CCN1C[C@@H]2c1cc(-c2ccccc2OC)nc(C)n1	x	18%[176 µM]	x	x	x
C[N+]1(C)C2CCC1CC(OC(=O)c1c[nH]c3ccccc13)C2 (stereo not drawn)	3%	45µM*	u	x	i
CCN(CC)C(=O)c1ccc(NC(=O)c2cccc(C(F)(F)F)c2)cc1	-6%	0%	-1%	-16%	i
O=C(c1onc2ccccc12)N1CCC2(CCCNC2)C1 (stereo not drawn)	x	13%	x	x	x
c1ccc(-c2nc(N3CCOCC3)s[n+]2-c2ccccc2)cc1	8%	32µM*	5%	-6%	x
SMILES	gsp antag	ALOX12 inh	Mito fusion yeast	gsp agonist	FUS suppressor
CC1CCN(C(CC(=O)c2ccccc2)C(=O)c2ccccc2)CC1 (stereo not drawn)	18%	8.9µM*	x	28%	i
C1CC2NCCC3NCCC(N1)N32 (stereo not drawn)	-3%	1%	16%	-42%	i
Cc1ccccc1CC(=O)N1CCN(C2CCN(CCC(C)C)C2=O)CC1 (stereo not drawn)	x	24%	x	x	x
COc1ccccc1NC(=O)N1C[C@@H]2C[C@H](C1)c1c(C3CCCCC3)ccc(=O)n1C2	x	10%[176 µM]	x	x	x
COc1cc2c(cc1OCc1ccccc1)N(C(=O)c1cc3ccccc3n1C)CC21CCN(C)CC1	x	32µM*	x	x	x
COc1ccc2c(c1)C1(CCN(C(=O)Nc3ccc(OC)c(OC)c3)C1)C(=O)N2 (stereo not drawn)	x	40%	x	x	x
C[N+]12CCC(CC1)C(=C(c1ccccc1)c1ccccc1)C2	5%	35µM*	4%	0%	x
Cc1ccc([N+](=O)[O-])[c]2c1[O][Hg]2	x	0.051µM*	x	x	x
Cc1nc(-c2ccccc2Br)cc([C@H]2CN3CC[C@H]2C[C@@H]3CNC(=O)c2cccs2)n1	x	35µM*	x	x	x
O=C(Nc1ccccc1)[C@H]1CN2CC[C@H]1C[C@@H]2Cn1cc(COc2ccccc2)nn1	x	44%[176 µM]	x	x	x
O=c1ccc(-c2ccccc2)c2n1C[C@H]1C[C@@H]2CN(Cc2ccc(CO)o2)C1	x	2%[176 µM]	x	x	x
COc1ccc(CCNCc2cccc(Br)c2)cc1	x	1.3µM*	x	x	x
COc1ccc2c(c1)C1(CCN(C(=O)c3cccc(F)c3)C1)C(=O)N2C (stereo not drawn)	x	-5%	x	x	x
C[C@H](CO)N1C[C@H](C)[C@@H](CN(C)Cc2ccc(-c3ccccc3)cc2)Oc2c(NC(=O)c3ccncc3)cccc2C1=O	32µM*	u	x	x	i
O=C1NC2(CCCN(Cc3ccccn3)C2)COc2ccccc21 (stereo not drawn)	x	5%[176 µM]	x	x	x
Cc1cccc(CN2C[C@@H]3C[C@H]2C(=O)N(C)c2ccccc2O3)n1	x	11%[176 µM]	x	x	x
COC(=O)C1=C(C)NC(=S)NC1c1ccc(N(CCCl)CCCl)cc1Cl (stereo not drawn)	u	35µM*	x	-8%	x
O=C(O)[C@@H]1CCN1	x	25µM*	-9%	x	x
CC1=Nc2ccccc2/C1=C/c1c(O)[nH]c(=O)[nH]c1=O	-9%	28µM*	5%	-29%	i
Cc1ccc(N2C(=O)NC(=O)/C(=C\C=C\c3ccco3)C2=O)cc1	u	-23%	-2%	-25%	i
COc1ccc(C2CC(c3c(O)n(CCc4ccccc4)c(=O)[nH]c3=O)=NN2)cc1OC (stereo not drawn)	-13%	u	1%	-28%[15.4 µM]	22µM*
O=C(NC[C@H]1C[C@@H]2CCN1C[C@@H]2CN1C[C@@H]2C[C@H](C1)c1cccc(=O)n1C2)c1ccc(C(F)(F)F)cc1	x	18%	x	x	x
